Reference: PubChem BioAssay AID1159580 (chemical genetic matrix, 2015)
Several values for one entry are separate records, joined by “and”; a condition that tells them apart may be missing. Equal entries are not always repeated. Among all 5,500 compounds or so, about 2,000 (36%) were called active. Inconclusive results (about 18%) are left out. Rule as the data show it: active = normalized growth mostly below about 0.91 (no sharp cut-off); inconclusive = no clear call, values can overlap the other calls; inactive = mostly above about 0.92. The list shows a part of the results.

Experiment: chemical genetic growth profiling, strain panel (AID 1159580);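 also: tested at 20 µM; growth read once vehicle control cultures reached saturation at 30 °C; 1 = growth at the plate median or of vehicle wells; lower values mean less growth of the strain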
Details: S. cerevisiae deletion strains, growth OD

Measured: normalized growth

C[C@@H]1CCC2[C@](C)(CO)[C@@H](O)CC[C@]2(C)[C@@]12CC[C@@](CO)(CCO)O2 (stereo partly specified)
inactive: locus YAL021C, strain ccr4, hits give low values 0.991 | locus YAL026C, strain drs2, hits give low values 0.985 | locus YAL030W, strain snc1, hits give low values 0.987 | locus YBL061C, strain skt5, hits give low values 0.967 | locus YBR009C, strain hhf1, hits give low values 0.977 | locus YBR021W, strain FUR4, hits give low values 0.998 | locus YBR023C, strain chs3, hits give low values 0.983 | locus YBR171W, strain sec66, hits give low values 0.965 | locus YBR229C, strain ROT2, hits give low values 0.997 | locus YBR231C, strain swc5, hits give low values 0.997 | locus YBR279W, strain paf1, hits give low values 0.991 | locus YCL011C, strain gbp2, hits give low values 0.994 | locus YCL016C, strain dcc1, hits give low values 0.989 | locus YCL029C, strain bik1, hits give low values 0.986 | locus YCL061C, strain MRC1, hits give low values 0.975 | locus YCL069W, strain vba3, hits give low values 0.979 | locus YCR088W, strain abp1, hits give low values 0.979 | locus YDL005C, strain med2, hits give low values 0.972 | locus YDL035C, strain GPR1, hits give low values 1.02 | locus YDL040C, strain nat1, hits give low values 0.972 | locus YDL074C, strain BRE1, hits give low values 1 | locus YDL101C, strain DUN1, hits give low values 1 | locus YDL134C, strain PPH21, hits give low values 1.04 | locus YDL185W, strain tfp1, hits give low values 0.987 | locus YDL192W, strain arf1, hits give low values 0.994 | locus YDR001C, strain nth1, hits give low values 0.986 | locus YDR069C, strain doa4, hits give low values 0.963 | locus YDR101C, strain arx1, hits give low values 0.995 | locus YDR137W, strain rgp1, hits give low values 1.01 | locus YDR159W, strain sac3, hits give low values 0.933 | locus YDR162C, strain NBP2, hits give low values 1.06 | locus YDR195W, strain ref2 0.959 | locus YDR297W, strain sur2, hits give low values 0.996 | locus YDR318W, strain mcm21, hits give low values 0.994 | locus YDR334W, strain swr1, hits give low values 0.976 | locus YDR335W, strain msn5, hits give low values 0.978 | locus YDR388W, hits give low values 0.974 | locus YDR392W, strain spt3, hits give low values 0.975 | locus YDR502C, strain sam2, hits give low values 1.01 | locus YEL003W, strain gim4, hits give low values 0.974 | locus YEL037C, strain rad23, hits give low values 0.968 | locus YEL061C, strain CIN8 (second series), hits give low values 0.98 | locus YEL061C, strain CIN8, hits give low values 1.01 | locus YER015W, strain faa2, hits give low values 0.99 | locus YER016W, strain bim1, hits give low values 0.981 | locus YER110C, hits give low values 0.983 | locus YER111C, strain swi4, hits give low values 0.959 | locus YER155C, strain BEM2 (second series), hits give low values 0.958 | locus YER155C, strain BEM2, hits give low values 0.993 | locus YER167W, strain BCK2, hits give low values 1 | locus YFR010W, strain ubp6, hits give low values 0.957 | locus YGL078C, strain dbp3, hits give low values 0.985 | locus YGL086W, strain mad1, hits give low values 1.03 | locus YGL167C, strain pmr1, hits give low values 0.976 | locus YGL173C, strain kem1, hits give low values 0.979 | locus YGL227W, strain vid30, hits give low values 0.978 | locus YGL240W, strain doc1, hits give low values 0.966 | locus YGL248W, strain PDE1, hits give low values 1 | locus YGL253W, strain hxk2, hits give low values 0.944 | locus YGR078C, strain PAC10, hits give low values 1.03 | locus YGR135W, strain pre9, hits give low values 0.983 | locus YGR229C, strain SMI1, hits give low values 1.04 | locus YGR252W, strain gcn5, hits give low values 1.02 | locus YHR013C, strain ard1, hits give low values 0.959 | locus YHR027C, strain rpn1, hits give low values 0.983 | locus YHR030C, strain SLT2, hits give low values 1 and 0.991 | locus YHR079C, strain IRE1 (second series), hits give low values 0.981 | locus YHR079C, strain IRE1, hits give low values 0.99 | locus YHR094C, strain hxt1, hits give low values 0.982 | locus YHR129C, strain ARP1, hits give low values 1 | locus YHR142W, strain chs7, hits give low values 0.977 | locus YHR200W, strain rpn10, hits give low values 0.985 | locus YIL066C, strain RNR3, hits give low values 1.02 | locus YIL073C, strain SPO22, hits give low values 0.979 | locus YIL125W, strain kgd1, hits give low values 0.975 | locus YIR030C, strain dcg1, hits give low values 0.991 | locus YJL092W, strain hpr5, hits give low values 0.977 | locus YJL095W, strain BCK1 (second series), hits give low values 0.983 | locus YJL095W, strain BCK1, hits give low values 1.04 and 0.955 | locus YJL115W, strain asf1, hits give low values 0.986 | locus YJL129C, strain trk1, hits give low values 0.966 | locus YJL134W, strain LCB3, hits give low values 0.991 | locus YJL154C, strain vps35, hits give low values 0.982 | locus YJL164C, strain tpk1, hits give low values 1 | locus YJL166W, strain qcr8, hits give low values 0.98 | locus YJL168C, strain set2, hits give low values 0.989 | locus YJL187C, strain SWE1 (second series), hits give low values 1 | locus YJL187C, strain SWE1, hits give low values 0.981 | locus YJR043C, strain POL32, hits give low values 1.04 | locus YJR066W, strain TOR1, hits give low values 0.976 | locus YJR075W, strain HOC1, hits give low values 1.04 | locus YKL009W, strain mrt4, hits give low values 0.976 | locus YKL068W, hits give low values 0.986 | locus YKL085W, strain MDH1 (second series), hits give low values 0.99 | locus YKL085W, strain MDH1, hits give low values 0.99 | locus YKL160W, strain elf1, hits give low values 0.988 | locus YKR001C, strain vps1, hits give low values 1.01 | locus YKR026C, strain gcn3, hits give low values 0.978 | locus YKR091W, strain srl3, hits give low values 0.988 | locus YLL001W, strain dnm1, hits give low values 0.991 | locus YLL026W, hits give low values 0.982 | locus YLL041C, strain sdh2, hits give low values 0.977 | locus YLR027C, strain aat2, hits give low values 0.98 | locus YLR039C, strain RIC1, hits give low values 1.09 | locus YLR058C, strain SHM2, hits give low values 1 | locus YLR102C, strain apc9, hits give low values 0.977 | locus YLR113W, strain HOG1, hits give low values 0.991 | locus YLR221C, strain rsa3, hits give low values 0.953 | locus YLR258W, strain gsy2, hits give low values 0.969 | locus YLR262C, strain YPT6 (second series), hits give low values 1.01 | locus YLR262C, strain YPT6, hits give low values 1.09 | locus YLR268W, strain sec22, hits give low values 0.996 | locus YLR320W, strain mms22, hits give low values 0.971 | locus YLR330W, strain CHS5, hits give low values 0.995 | locus YLR342W, strain FKS1 (second series), hits give low values 0.995 | locus YLR342W, strain FKS1, hits give low values 0.969 | locus YLR357W, strain rsc2, hits give low values 0.95 | locus YLR370C, strain arc18, hits give low values 0.977 | locus YLR371W, strain rom2, hits give low values 0.982 | locus YLR384C, strain iki3, hits give low values 0.974 | locus YLR418C, strain cdc73, hits give low values 1.03 | locus YML016C, strain PPZ1, hits give low values 0.997 | locus YML032C, strain rad52, hits give low values 0.97 | locus YML120C, strain ndi1, hits give low values 0.992 | locus YML124C, strain tub3, hits give low values 0.993 | locus YMR058W, strain fet3, hits give low values 0.973 | locus YMR078C, strain ctf18, hits give low values 1 | locus YMR125W, strain sto1, hits give low values 0.982 | locus YMR129W, hits give low values 0.986 | locus YMR205C, strain PFK2, hits give low values 1.01 | locus YMR223W, strain ubp8, hits give low values 1 | locus YMR231W, strain pep5, hits give low values 0.951 | locus YMR307W, strain GAS1, hits give low values 1.15 | locus YNL067W, strain RPL9B, hits give low values 1.03 | locus YNL071W, strain lat1, hits give low values 0.989 | locus YNL153C, strain GIM3, hits give low values 1.04 | locus YNL183C, strain NPR1, hits give low values 0.977 | locus YNL209W, strain ssb2, hits give low values 0.992 | locus YNL233W, strain BNI4, hits give low values 1.02 | locus YNL248C, strain rpa49, hits give low values 0.976 | locus YNL250W, strain rad50, hits give low values 0.985 | locus YNL271C, strain bni1, hits give low values 1.01 | locus YNL298W, strain CLA4, hits give low values 0.968 | locus YNL307C, strain MCK1, hits give low values 0.982 | locus YNL322C, strain KRE1 (second series), hits give low values 1 | locus YNL322C, strain KRE1, hits give low values 1.01 | locus YNR049C, strain mso1, hits give low values 0.971 | locus YNR052C, strain pop2, hits give low values 0.983 | locus YOL012C, strain htz1 1.2 | locus YOL147C, strain pex11, hits give low values 0.989 | locus YOR001W, strain rrp6, hits give low values 0.956 | locus YOR061W, strain CKA2, hits give low values 1 | locus YOR069W, strain VPS5, hits give low values 0.991 | locus YOR070C, strain gyp1, hits give low values 0.973 | locus YOR080W, strain dia2, hits give low values 0.972 | locus YOR083W, strain WHI5, hits give low values 1 | locus YOR106W, strain vam3, hits give low values 1.03 | locus YOR136W, strain idh2, hits give low values 0.984 | locus YOR144C, strain elg1, hits give low values 0.999 | locus YOR184W, strain ser1, hits give low values 1.02 | locus YOR231W, strain MKK1, hits give low values 1 | locus YOR265W, strain rbl2, hits give low values 0.996 | locus YOR270C, strain vph1, hits give low values 0.971 | locus YOR290C, strain snf2, hits give low values 0.967 | locus YOR316C, strain cot1, hits give low values 0.975 | locus YPL051W, strain arl3, hits give low values 0.965 | locus YPL078C, strain atp4, hits give low values 0.995 | locus YPL106C, strain sse1, hits give low values 0.987 | locus YPL240C, strain hsp82, hits give low values 0.981 | locus YPL241C, strain CIN2, hits give low values 1.01 | locus YPL256C, strain CLN2, hits give low values 0.996 | locus YPR119W, strain clb2, hits give low values 0.997 | locus YPR141C, strain kar3, hits give low values 0.984 | locus YPR163C, strain tif3, hits give low values 0.983 | locus YPR167C, strain met16, hits give low values 1.01 | strain wtn01, hits give low values 0.98
